Experimental findings from ChEMBL document CHEMBL4513216, “Probing the Open Global Health Chemical Diversity Library for Multistage-Active Starting Points for Next-Generation Antimalarials” (ACS Infect Dis, 2020) are described below.

The campaign covered roughly 69,000 compounds. About 8,600 (12%) showed an effect of 50% or more. What follows is part of a selection rich in strong results, with near analogues and random picks from the rest.

The assay has as its system Plasmodium berghei. The assay is described as follows: Screen against P. berghei liver stage (PbLuc), transformed with Luciferase, at 10uM. Type of assay: functional, HepG2. Particulars: tested at 10 uM.
On to `CN(C)c1cnn(CC(=O)N2Cc3ccccc3C2)c(=O)c1`, for which the INHIBITION was 31.4%.

As for `O=C(CN1CCCC1c1noc(C2CC2)n1)N1CCc2ccccc21` (stereo not given), the INHIBITION came out at 7.08%. In the case of `CCOc1ccc(NCC(=O)NCC(=O)N2CCCC2)c(C(F)(F)F)c1`, the INHIBITION turned out to be 16.5%. Then `CC(C)(C)C(=O)NCc1cnn2ccccc12`, with 15.7%; and `CCN(CC)C(=O)N1CCN(C(=O)C2CCCc3[nH]ncc32)CC1` (stereo not given), with 67.5%. `CCCC(=O)Nc1cc(C(=O)NC(C)Cc2ccncc2)ccc1C` (stereo not given): the INHIBITION is given as 57.5%. In the case of `Cc1nccc(C2CCCN(C(=O)c3cncnc3)C2)n1` (stereo not given), the INHIBITION was determined as -38.3%. In the case of `O=C([C@H]1CN(CCc2ccccc2)C[C@H]2OCC[C@@H]12)N1CCCO1` it was 8.57%; in that of `Cc1cn2c(=O)c(-c3ccnc(N(C)C4CCCCC4)n3)cnc2s1`, 90.1%. Then `COc1cc(C(C)=O)ccc1OCC(=O)c1cccn1C`, with 41.3%; and `CCCN(C)c1ncc2c(n1)N(C)CCN(CC1CC1)C2=O`, with 5.56%. Then `CC(C)c1nc(CN2CCN(CC(O)c3ccccc3)CC2)no1` (stereo not given), with 21.5%.

Consider `Cc1nn(C)c(Cl)c1C(=O)NCC(c1ccsc1)N(C)C` (stereo not given), for which the INHIBITION is 36.4%. As to `Nc1nc(CN2CCN(c3nccs3)CC2)cs1`, the INHIBITION is 22.3%. In the case of `CCC[C@@H]1CN(Cc2ccccc2C#N)C[C@H]1NC(C)=O` it was 17.5%; in that of `CCOC1CC2(CCN(C(C)=O)CC2)c2cc(F)ccc21` (stereo not given), -33.9%. For the molecule `CN(CC(=O)NC1(C)CCS(=O)(=O)C1)Cc1ccc(F)c(F)c1` (stereo not given), the INHIBITION was determined as 27.6%. In the case of `COc1cc(N2CC[C@@H](OC)[C@@H]2Cc2cnn(C)c2)ncn1` it was 23.5%. Then `COc1ccnc(N2CCN(CC(=O)N3CCC(C)CC3)CC2)n1`, with -22.9%. Then `COc1cc(C)sc1C(=O)N1CCC(Nc2cccnc2)CC1`, with 18.5%; and `Cc1cnc(C(=O)NC(COCC(C)C)c2ccco2)cn1` (stereo not given), with 36.1%. Consider `Cc1cccc(C(=O)N2CCCCC2c2nc3cc(F)ccc3[nH]2)n1` (stereo not given), for which the INHIBITION was 39.1%. In the case of `CCOCC1CN(S(=O)(=O)N(C)C)Cc2cnn(CC3CC3)c21` (stereo not given) it was -57.7%; in that of `COCC(=O)Nc1ccc2c(c1)C1(CCOCC1)CN2CCF`, -4.08%; in that of `CCOc1ccc(Cl)c(C(=O)N2CCCSCC2)n1`, 18.2%. With `O=C(COC1CCCC1)NC(C(=O)Nc1cc[nH]n1)c1ccccc1` (stereo not given), the INHIBITION was determined as 62.6%.

For `CCc1[nH]ncc1C(=O)N1CCCC(n2cc(C)cn2)C1` (stereo not given), the INHIBITION turned out to be -12.2%.

With `c1ccn(Cc2noc3c2CN(Cc2ccsc2)CC3)c1`, the INHIBITION was determined as 49.1%. For `CCOCC1CCN(C(=O)Nc2ccc(-c3csnn3)cc2)C1` (stereo not given), the INHIBITION worked out at 60%. On to `Cn1ccc(C(=O)N2CCN(c3ccccn3)CC2)cc1=O`, for which the INHIBITION is on record as 36.1%. As for `COc1cc(-n2cccc2)c(Cl)cc1C(N)=O`, the INHIBITION was determined as -90.8%.

As to `O=c1oc(-c2cccs2)nn1CC(O)c1ccccc1` (stereo not given), the INHIBITION is recorded as 0.547%. Then `Cc1cc(C(=O)N2CCCC3(COCCN(c4ncccn4)C3)C2)[nH]n1` (stereo not given), with 33.4%; and `Cc1ccc(C(=O)N2CCC3(CCN(C(=O)c4cccnc4)C3)CC2)o1`, with 34.7%. Then `Cc1noc(C)c1CN1CCC(c2ccnn2CCO)CC1`, with -43.5%. For `O=c1cc(CNS(=O)(=O)C2CC2)nc2n1CCCN(CC1CC1)C2`, the INHIBITION is given as 33.1%.

Regarding `O=C(CCN1CCOCC1)NC(Cc1ccsc1)c1nccs1` (stereo not given), the INHIBITION is on record as 5.055%. For `COc1ccc(C[C@H]2CN(C(=O)c3cc(C)no3)CC[C@H]2OC)cc1`, the INHIBITION amounted to -22.1%. In the case of `COc1ccc(-c2ccoc2)cc1CNC1CCCC1`, the INHIBITION was 61.9%. In the case of `CCCc1nc(C)c(C(=O)Nc2cccc(C)n2)s1` it was 1.45%; in that of `Cc1ccc(CN2CCC3(C2)C(=O)N(CC2CC2)c2ccccc23)s1` (stereo not given), 55%; in that of `CN(CC1(O)CCN(c2ccccn2)C1)C(=O)Cc1ccsc1` (stereo not given), 46%. Regarding `CC(C)Oc1ncccc1CNC(=O)c1cnccn1`, the INHIBITION was 7.12%.

For `O=C(NCc1cncc2c1CCN(CC1CCOC1)C2)c1ccco1` (stereo not given), the INHIBITION is -46%. In the case of `Cn1ncc2c1C(COCC1CC1)CN(Cc1ccc(F)cc1)C2` (stereo not given) it was -5.69%. In the case of `O=C(Nc1cnn(C2CCOCC2)c1)c1ccc2c(c1)OCO2` it was -38.6%; in that of `O=C1COC2(COCCN(Cc3ccsc3)C2)CN1c1ccc(F)cc1` (stereo not given), 13.1%; in that of `Cc1nc(C)n(CC2CCCN2Cc2nc3ccccc3o2)n1` (stereo not given), 33.8%. `CC(C)Cc1noc(CN2CCN(C(=O)c3ccccc3F)CC2)n1`: the INHIBITION came out at -19.4%. On to `Cc1cc(C)c2c(N3CCC(C(=O)N4CCCC4)CC3)ncnc2n1`, for which the INHIBITION was determined as 42.8%.

For the molecule `COC1CCN(c2cc(C(C)C)nc3ccnn23)C1` (stereo not given), the INHIBITION was determined as 7.6%. On to `C1CC(c2noc(C3CC3)n2)N(Cc2nc(C3CC3)no2)C1` (stereo not given), for which the INHIBITION is reported as 2.3%.

For `Cc1ncc2c(n1)CN(CCOCC(F)(F)F)CC2`, the INHIBITION is given as 26.6%.

For `COc1ccc(NC(=O)NC(C)Cc2ccco2)cn1` (stereo not given), the INHIBITION is reported as -41.2%. Consider `O=C(c1cc(-c2cn[nH]c2)nc2cc(F)ccc12)N1CCS(=O)(=O)CC1`, for which the INHIBITION came out at 79.9%. Then `Cc1noc(C)c1CN1CC[C@H]2C[C@@H](c3ccncn3)O[C@@H]2C1`, with 21.6%; and `COC(=O)c1ccc(N2CCN(C(=O)c3ccc(=O)n(C)c3)CC2)cc1`, with 36.9%; and `CC(C)N1C(=O)CN(CCCO)CC1(C)C`, with -23%.

Turning to `COCCC(=O)N[C@H]1CC[C@H](Nc2nccc(-c3ccncc3)n2)C1`, the INHIBITION came to 61.5%. As to `CCC(O)CN(c1ccccc1)S(=O)(=O)c1cnc(C)s1` (stereo not given), the INHIBITION is 37.8%.

In the case of `Cc1nnc(CNCC2(O)CCCN(Cc3ccc(F)c(F)c3)C2=O)[nH]1` (stereo not given), the INHIBITION was determined as -1.33%.

In the case of `CCN(CC)Cc1nc2c(o1)CN(C(=O)c1ccc3[nH]ccc3c1)C2`, the INHIBITION amounted to 0.804%. In the case of `CCOCCN1CCCC1CS(N)(=O)=O` (stereo not given) it was 61.5%; in that of `Clc1ccc(-c2cnc(CNC3CCc4ncnn4C3)o2)cc1` (stereo not given), 39.6%; in that of `CC(c1nc(C(C)(C)C)no1)N1CCN(c2ccc(C#N)cn2)CC1` (stereo not given), 23.9%.

With `CC(C)C(O)CNC(=O)Nc1cnn(Cc2ccccc2)c1` (stereo not given), the INHIBITION was determined as 4.82%.

As to `COc1ccc(CNC(C)Cn2cccn2)cc1OC` (stereo not given), the INHIBITION was determined as 27.8%. Then `O=C(NC[C@H]1OC[C@@H](NC2CCC2)[C@@H]1O)Nc1ccccc1`, with 41.9%; and `CC(C)C(=O)NCC(=O)NCC1CCN(c2cnn(C)c(=O)c2)CC1`, with 26.1%.

Turning to `CO[C@@H]1CO[C@@]2(CCCN(C(=O)N3CCCC3)C2)C1`, the INHIBITION is recorded as 33.1%. Then `CN(C)C(=O)[C@H]1C[C@H]2CN(c3ncccn3)C[C@@H]1O2`, with -5.63%; and `COc1cccc(N2CCN(CC(O)c3cc(C)ccc3C)CC2)c1` (stereo not given), with 67.9%; and `CC(=O)Nc1cccc2c1ccn2CC(=O)Nc1ncc[nH]1`, with 25.8%. Turning to `Cc1csc(C(=O)N2CCC(S(C)(=O)=O)C2)c1` (stereo not given), the INHIBITION is recorded as 12.3%. Take `CCN(CCCNC(=O)c1ccc(C)[nH]c1=O)S(C)(=O)=O`: the INHIBITION is recorded as 61%. For `CC(O)CNC(=O)Nc1ccc(Br)cc1Br` (stereo not given), the INHIBITION is given as 29.1%. In the case of `CN(C(=O)CCc1ccsc1)S(C)(=O)=O` it was 37.4%. `CC(C)c1noc(CCNC(=O)NCC2COc3ccccc3O2)n1` (stereo not given): the INHIBITION is 7.24%.

For `Cc1cccc(C(=O)N2C[C@@H](OCc3ccncc3)[C@@H]3OCCC[C@@H]32)n1`, the INHIBITION was found to be -69.9%. Then `C1CC(NCc2nnc(C3CC3)o2)CN(Cc2noc(C3CC3)n2)C1` (stereo not given), with -19.9%; and `O=C(c1ccncc1)N1CCN2C[C@H](Oc3cccc(F)c3)C[C@H]2C1`, with 15.3%.

With `COCCN1CC[C@H](O)[C@@H]1Cc1ccccc1`, the INHIBITION is recorded as 0.79%. In the case of `CN(C)CCN1C(=O)CCC12CCN(C(=O)CC1CC1)CC2` it was -12.2%; in that of `Cc1ccc([C@H]2CN(CCO)C[C@@H]2NC(=O)CN2CCCCC2=O)o1`, 4.93%; in that of `COc1ccc(C(=O)CCC(=O)NCc2c(C)noc2C)cc1F`, 64.1%. Then `Cn1c(CN2CCOCC2)nnc1C1CCN(C(=O)C2CCCC2)CC1`, with 50.1%; and `O=S(=O)(c1cccs1)N1CCCC(c2nccs2)C1` (stereo not given), with -27.4%. In the case of `CC(=O)N(C)CC(=O)NCC1CCN(c2cc(Cl)ccc2C)C1` (stereo not given) it was -23.7%; in that of `CC(CC(=O)c1ccccc1)NC(=O)c1ccon1` (stereo not given), 28.2%. For the molecule `C1CC(CN2C[C@@H]3C[C@@H](c4nnc(C5CC5)o4)O[C@@H]3C2)CCO1`, the INHIBITION is on record as 3.58%. Turning to `O=C(COc1ccc(F)cc1)N1CCO[C@H]2[C@@H](OCC3CC3)CC[C@@H]21`, the INHIBITION turned out to be 59.3%. In the case of `COc1ccc(CN2CCSCC2)c(OC)c1` it was 33.1%. In the case of `Fc1cnc(N2CCC3(COCc4cnc(NCC5CC5)nc43)C2)nc1` (stereo not given) it was -53.2%; in that of `CC(=O)N1CCN(C2CCc3ccccc32)CC1` (stereo not given), 64.7%; in that of `CC1CN(Cc2ccc(C#N)cc2F)CCN1Cc1nccn1C` (stereo not given), 11.433%. In the case of `Cc1cc(C)c(CNC(=O)NCc2ccc3c(c2)CCC3)c(=O)[nH]1` it was 30.2%. `Cc1ccc(OCC2CCCN(c3cc(C(N)=O)ccn3)C2)cc1` (stereo not given): the INHIBITION was 26.5%. Then `CS(=O)(=O)N1C[C@@H]2CCN(C(=O)c3ccco3)[C@@H]2C1`, with 24.9%; and `CS(=O)(=O)N1CCC(n2nnn(-c3ccccc3)c2=O)CC1`, with 2.7%. Then `COC(=O)c1cccc(C(=O)NCc2ccco2)n1`, with 41.6%; and `CCc1nc(C)sc1CN1CCc2[nH]nc(-c3ccc(F)c(F)c3)c2C1`, with 37.2%; and `CCc1nc(CN(C)C2CCN(CCc3cccs3)C2)no1` (stereo not given), with -79.1%. Then `CN(CC1Cc2ccccc2CN1C)C(=O)CSc1ccccn1` (stereo not given), with -4.91%; and `COc1cc(N2CCCC3(CCN(c4cccnc4)C3=O)C2)ncn1` (stereo not given), with 84.7%; and `CN(C)c1nc2c(c(N(C)Cc3n[nH]c4c3CCCCC4)n1)CCNC2`, with 26.8%.
